From PubChem BioAssay
The full list was thinned out, with hits kept by preference.
FECH inh – inhibitors of human ferrochelatase, primary screen, biochemical, purified FECH, Ni-mesoporphyrin absorbance. Ferrochelatase, mitochondrial (Homo sapiens), P22830. Ni-mesoporphyrin absorbance 550 nm. calls only at 10 µM (by protocol). 20,000 tested, 3.3% active. AID 1671448, 2021;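 active = enzyme reaction rate more than 3 SD below the solvent-only control wells on the same plate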;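 note: lower slope than DMSO wells means FECH inhibition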
Target sequence (P22830 whole entry, looked up): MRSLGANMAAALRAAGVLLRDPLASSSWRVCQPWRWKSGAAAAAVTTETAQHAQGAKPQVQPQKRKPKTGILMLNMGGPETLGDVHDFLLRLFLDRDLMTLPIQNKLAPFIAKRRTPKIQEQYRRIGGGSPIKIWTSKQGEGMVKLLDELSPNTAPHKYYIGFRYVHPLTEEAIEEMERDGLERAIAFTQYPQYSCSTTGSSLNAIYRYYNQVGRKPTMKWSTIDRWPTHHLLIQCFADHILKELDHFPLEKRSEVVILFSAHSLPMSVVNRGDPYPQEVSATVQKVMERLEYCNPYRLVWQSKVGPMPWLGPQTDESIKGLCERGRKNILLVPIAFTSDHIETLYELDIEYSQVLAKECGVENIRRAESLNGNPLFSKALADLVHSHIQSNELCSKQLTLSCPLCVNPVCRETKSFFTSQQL
Each line names hits and unclear results; the compound was inactive in the other large screens.

O=C(NC1CCCC1)c1nc[nH]c1C(=O)NCc1ccccc1	none
Cc1cccc(N(Cc2nc3nc(C)cc(C)n3n2)C(=O)Cc2ccccc2)c1	none
COC(=O)c1cc2n(n1)CCCN(Cc1c[nH]c3c(C)cccc13)C2	none
Cn1cc(CN2CCC(CNC(=O)c3cnc4ccccc4c3)C2)cn1 (stereo not given)	none
COc1ccc(NC(=O)C2CCN(c3ccc(-c4ccccc4)nn3)CC2)cc1OC	none
Cc1ccc(-c2cc(N3CCN(S(=O)(=O)c4ccc(CC(C)C)cc4)CC3)ncn2)cc1	none
Cc1cccc(-c2cc(N3CCN(S(=O)(=O)c4ccc(CC(C)C)cc4)CC3)ncn2)c1	FECH inh active
COc1cccc(-c2cc(N3CCN(S(=O)(=O)c4cc(OC)ccc4OC)CC3)ncn2)c1	FECH inh active
Cc1cc(C)n2nc(CN(C(=O)c3ccccc3C)c3cccc(Cl)c3)nc2n1	none
CCCC(=O)N(Cc1nc2nc(C)cc(C)n2n1)c1cccc(C)c1	FECH inh active
Cc1ccc(NC(=O)CN2CCN(Cc3ccc(F)cc3Cl)S2(=O)=O)cc1C	none
Cc1ccc(N(Cc2nc3nc(C)cc(C)n3n2)C(=O)C2CCCCC2)cc1	none
CN(Cc1cc(C2CC2)n[nH]1)C(=O)c1cc(Cn2cnc3ccccc32)[nH]n1	none
Cc1cccc(N(Cc2nc3nc(C)cc(C)n3n2)C(=O)c2cccc(Cl)c2)c1	FECH inh active
Cc1cccc(-c2nc3nc(CN4CCN(c5ccc(F)cc5)CC4)cc(=O)n3[nH]2)c1	none
COCCN(Cc1ccc(O)c(Cl)c1)Cc1cnn(C)c1	none
Cc1ccc(N(Cc2nc3nc(C)cc(C)n3n2)C(=O)c2ccco2)cc1	none
Cc1cc(C)n2nc(CN(c3ccc(F)cc3)S(=O)(=O)c3ccccc3)nc2n1	none
Cc1ccc(NCc2nc3nc(C)c(Cc4ccc(Cl)cc4)c(=O)n3[nH]2)cc1	none
COc1ccc(-c2csc(C)n2)cc1S(=O)(=O)Nc1ccc(S(N)(=O)=O)cc1	none
Cc1ccc(C(=O)N2CCc3c(c(C(=O)NCc4ccccc4)nn3C)C2)cc1	FECH inh active
CCCc1nc2nc[nH]n2c(=O)c1NC(=O)Nc1ccc(Br)c(C)c1	FECH inh active
CSCc1noc(-c2cn(CCc3ccccc3)nn2)n1	none
Cc1ccc(N2C(=O)CCS2(=O)=O)cc1S(=O)(=O)Nc1ccccc1OC(C)C	none
COc1cccc(-c2cc(N3CCN(S(=O)(=O)c4ccccc4)CC3)ncn2)c1	FECH inh active
O=C(NCCN1CCCCCC1)c1cccn1-c1nnc(N2CCCCC2)s1	none
Cc1nc(C)c(-c2cccc3c2OC(CN)C3)s1 (stereo not given)	none
CCc1c(C)nc2ncnn2c1Sc1ccc(NC(=O)NCc2ccc(F)cc2)cc1	none
Cc1cccc(N(CC(=O)NCCN2CCNC2=O)S(C)(=O)=O)c1	FECH inh active
Cc1ccc(C2(O)CCN(Cc3ccc(Sc4nncn4C)o3)CC2)nc1	none
CCN(CCNC(=O)C1CCCN(c2ncnc3c2nc2n3CCCCC2)C1)Cc1ccccc1 (stereo not given)	none
O=C(CCN1CCCCO1)NCC(c1ccccc1)C1CCCC1 (stereo not given)	FECH inh active
CC(C)Cn1c(CNS(=O)(=O)c2ccc(Cl)s2)nc2cccnc21	none
Cc1cccc(N2CCN(C(=O)Cn3c(=O)c4cnc(-c5ccccc5)nc4n(C)c3=O)CC2C)c1 (stereo not given)	none
CCCn1cnc2nc(CSc3ccccc3NC(=O)c3ccc(Cl)cc3)cc(=O)n21	FECH inh active
CCc1c(C)nc2ncnn2c1Sc1ccccc1NC(=O)c1ccc(F)cc1	FECH inh active
CCC(CC)n1nc(C)cc1NC(=O)c1cnoc1C1CC1	none
CCc1ccc(S(=O)(=O)NCCn2c(-c3ccccc3)nc3cccnc32)cc1	none
COc1ccc(CC(=O)N(Cc2nc3nc(C)cc(C)n3n2)c2ccc(Cl)cc2)cc1	none
Cc1ccc(CN2CCN(CC(=O)Nc3ccc(C)cc3)S2(=O)=O)cc1	none
CN(C)C(=O)c1ccc(-c2ccc(COCCN)cc2)cc1	FECH inh active
CCN1C(SCC(=O)Nc2cc(OC)cc(OC)c2)=NS(=O)(=O)c2ccccc21	none
CCC1=C(c2ccc(OC)cc2)S(=O)(=O)N(CC(=O)Nc2ccc(F)cc2F)C1=O	none
COCc1cc(CN(C)c2cc(C(C)C)nc(C)n2)[nH]n1	none
C=CCn1c(=O)c2cnc(-c3ccc(C)cc3)nc2n(C)c1=O	none
C=Cc1ccc(Cn2c(=O)c3cnc(-c4ccc(OC)cc4)nc3n(CC)c2=O)cc1	none
Cc1nc(-c2cccc(NC(=O)Nc3ccc(S(N)(=O)=O)cc3)c2)no1	none
CCOc1ncccc1C(=O)N1CCCC(N2CCC(CO)CC2)C1 (stereo not given)	none
O=C(CCC(=O)N1CCC(N2CCCCC2)CC1)NC1CCCCCCC1	none
Cc1ccsc1-c1nccn1-c1ccc2n[nH]nc2c1	none
Cc1cccc(N(Cc2nc3nc(C)cc(C)n3n2)S(=O)(=O)c2ccccc2)c1	none
C=CCn1cc(CN(C)C(C)CC(=O)NC)c(C)n1 (stereo not given)	none
CC(C)n1cnc2nc(CSc3ccccc3NC(=O)COc3ccc(F)cc3)cc(=O)n21	none
COc1ccc(-c2ccc(=O)[nH]n2)cc1S(=O)(=O)Nc1ccc(C)cc1C	none
CCOC(=O)CCc1c(C)nc2nc(CNc3ccccc3OC)[nH]n2c1=O	none
CCN(Cc1ccc(F)cc1)C(=O)c1cc(-c2ccncc2)n[nH]1	none
COc1ccccc1-c1nc(CSc2nc3c(c(=O)[nH]2)CCCC3)c(C)o1	none
CCCC(=O)N(Cc1nc2nc(C)cc(C)n2n1)c1cccc(Cl)c1	none
CCOc1ccccc1NC(=O)N1CCN(c2cc(-c3cccc(OC)c3)ncn2)CC1	none
Cc1ccc(NS(=O)(=O)c2ccc(N)c(S(N)(=O)=O)c2)cc1	FECH inh active
CC(C)Cc1ccc(S(=O)(=O)N2CCN(c3cc(-c4ccc(F)cc4)ncn3)CC2)cc1	none
Cc1ccc(C2(O)CCN(C(=O)c3nc[nH]c3C)CC2)nc1	none
CCc1ccc(CN2CCN(c3ccc(-c4nc(C)no4)cn3)CC2)nc1	none
CSCCNC(=O)c1ccc2cccc(Cl)c2n1	none
CCNc1ncc(C(=O)NCC2=CCCCC2)cn1	none
CCCC(NC(=O)c1csc(C(C)=O)c1)c1ccccc1 (stereo not given)	none
O=C1CNCC(C(=O)Nc2cccc(Oc3ccccc3)c2)N1 (stereo not given)	none
Cc1c(Cl)cccc1NCc1cc(=O)n2[nH]c(-c3ccc(C(C)(C)C)cc3)nc2n1	none
CCOc1ccccc1CN(CC)C(=O)c1ccc2nccn2c1	none
O=C(Nc1cccc(Br)c1)N1CCC(n2cnc3cccnc32)CC1	none
C=CCNc1nc(SC)nc(-c2ccc(Cl)cc2)c1C#N	none
Cc1cc(C)n2nc(CN(C(=O)Cc3ccccc3)c3ccc(F)cc3)nc2n1	none
COc1ccc(CC(=O)N(Cc2nc3nc(C)cc(C)n3n2)c2cccc(Cl)c2)cc1	none
O=C(NC(Cn1ccnc1)c1ccccc1)c1cn[nH]n1 (stereo not given)	none
CCN1C(SCC(=O)N(C)c2ccccc2)=NS(=O)(=O)c2ccccc21	FECH inh active
Cc1ccccc1CNC(=O)c1cccn1-c1nnc(N2CCCCC2)s1	none
Cc1nc2nc(-c3ccccc3)nn2c(Sc2ccccc2NC(=O)c2ccccc2)c1C	none
